According to PubChem BioAssay AID1159580 (chemical genetic matrix, 2015):
Hit rate of the full screen: of about 5,500 compounds, about 2,000 (36%) were called active. Not shown: some 18% with an inconclusive outcome. No stated cut-off is given here; in the data, active means normalized growth mostly below about 0.91 (no sharp cut-off); inconclusive means no clear call, values can overlap the other calls; inactive means mostly above about 0.92. This is one part of the list.

Experiment: chemical genetic growth profiling, strain panel (AID 1159580);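 further: tested at 20 µM; growth read once vehicle control cultures reached saturation at 30 °C; 1 = growth at the plate median or of vehicle wells; lower values mean less growth of the strain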
Details: S. cerevisiae deletion strains, growth OD

Measured: normalized growth

C=CCCCCCCCCCCCC(O)CC(O)CO (centres undefined) (tested in a mixture with another compound)
active: locus YBR021W, strain FUR4, hits give low values 0.426 | locus YBR229C, strain ROT2, hits give low values 0.531 | locus YCL029C, strain bik1, hits give low values 0.253 | locus YDL035C, strain GPR1, hits give low values 0.359 | locus YDL074C, strain BRE1, hits give low values 0.208 | locus YDL101C, strain DUN1, hits give low values 0.242 | locus YDL185W, strain tfp1, hits give low values 0.611 | locus YDL192W, strain arf1, hits give low values 0.231 | locus YDR101C, strain arx1, hits give low values 0.471 | locus YDR150W, strain NUM1, hits give low values 0.637 | locus YDR162C, strain NBP2, hits give low values 0.281 | locus YDR318W, strain mcm21, hits give low values 0.224 | locus YDR388W, hits give low values 0.496 | locus YDR502C, strain sam2, hits give low values 0.347 | locus YEL061C, strain CIN8, hits give low values 0.177 | locus YER110C, hits give low values 0.27 | locus YER155C, strain BEM2, hits give low values 0.0936 | locus YER167W, strain BCK2, hits give low values 0.276 | locus YGL078C, strain dbp3, hits give low values 0.465 | locus YGL086W, strain mad1, hits give low values 0.145 | locus YGL248W, strain PDE1, hits give low values 0.165 | locus YGR135W, strain pre9, hits give low values 0.335 | locus YGR252W, strain gcn5, hits give low values 0.407 | locus YHR030C, strain SLT2, hits give low values 0.21 | locus YHR079C, strain IRE1 (second series), hits give low values 0.253 | locus YHR094C, strain hxt1, hits give low values 0.198 | locus YHR129C, strain ARP1, hits give low values 0.248 | locus YHR200W, strain rpn10, hits give low values 0.328 | locus YIL066C, strain RNR3, hits give low values 0.217 | locus YIL073C, strain SPO22, hits give low values 0.544 | locus YIL125W, strain kgd1, hits give low values 0.288 | locus YIR030C, strain dcg1, hits give low values 0.341 | locus YJL095W, strain BCK1, hits give low values 0.139 | locus YJL134W, strain LCB3, hits give low values 0.273 | locus YJL168C, strain set2, hits give low values 0.521 | locus YJL187C, strain SWE1 (second series), hits give low values 0.386 | locus YKL009W, strain mrt4, hits give low values 0.274 | locus YKL085W, strain MDH1 (second series), hits give low values 0.343 | locus YKL085W, strain MDH1, hits give low values 0.343 | locus YKR001C, strain vps1, hits give low values 0.123 | locus YLR039C, strain RIC1, hits give low values 0.46 | locus YLR058C, strain SHM2, hits give low values 0.301 | locus YLR102C, strain apc9, hits give low values 0.225 | locus YLR262C, strain YPT6, hits give low values 0.355 | locus YLR268W, strain sec22, hits give low values 0.308 | locus YLR330W, strain CHS5, hits give low values 0.097 | locus YLR371W, strain rom2, hits give low values 0.204 | locus YLR418C, strain cdc73, hits give low values 0.186 | locus YML016C, strain PPZ1, hits give low values 0.218 | locus YML032C, strain rad52, hits give low values 0.201 | locus YML124C, strain tub3, hits give low values 0.503 | locus YMR078C, strain ctf18, hits give low values 0.125 | locus YMR223W, strain ubp8, hits give low values 0.159 | locus YMR263W, strain SAP30, hits give low values 0.32 | locus YMR307W, strain GAS1, hits give low values 0.241 | locus YNL067W, strain RPL9B, hits give low values 0.56 | locus YNL153C, strain GIM3, hits give low values 0.365 | locus YNL233W, strain BNI4, hits give low values 0.141 | locus YNL250W, strain rad50, hits give low values 0.734 | locus YNL271C, strain bni1, hits give low values 0.526 | locus YNL298W, strain CLA4, hits give low values 0.384 | locus YNL307C, strain MCK1, hits give low values 0.0684 | locus YNR052C, strain pop2, hits give low values 0.426 | locus YOL006C, strain TOP1, hits give low values 0.149 | locus YOL147C, strain pex11, hits give low values 0.104 | locus YOR061W, strain CKA2, hits give low values 0.0632 | locus YOR069W, strain VPS5, hits give low values 0.559 | locus YOR136W, strain idh2, hits give low values 0.136 | locus YOR144C, strain elg1, hits give low values 0.236 | locus YOR184W, strain ser1, hits give low values 0.129 | locus YOR316C, strain cot1, hits give low values 0.354 | locus YPL241C, strain CIN2, hits give low values 0.114 | locus YPR119W, strain clb2, hits give low values 0.148 | locus YPR141C, strain kar3, hits give low values 0.824 | locus YPR163C, strain tif3, hits give low values 0.205 | locus YPR167C, strain met16, hits give low values 0.203 | strain wtn01, hits give low values 0.337
inactive: locus YKL068W, hits give low values 1 | locus YOL012C, strain htz1 1.15
